The record followed here is PubChem BioAssay (NCATS).

Results filed as inconclusive are left out. Values without a mark were called inactive. Active and inactive are the calls of the source. Calls come from the whole dose curve; as a rule, active = well fitted inhibition curve with a large enough effect; inconclusive = small, poorly fitted or top-dose-only effect; inactive = flat fitted curve, though single readings scatter.
% is set by controls: 0 for no effect and ±100 for the full control effect.

Calcium and integrin-binding protein 1 (Homo sapiens), sequence (Q99828 whole entry, looked up): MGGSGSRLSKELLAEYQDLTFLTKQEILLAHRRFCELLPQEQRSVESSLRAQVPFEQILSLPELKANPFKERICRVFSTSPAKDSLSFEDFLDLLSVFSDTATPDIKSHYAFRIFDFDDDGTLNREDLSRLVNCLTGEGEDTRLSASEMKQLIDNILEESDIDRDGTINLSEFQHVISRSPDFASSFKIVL

This test concerns the target Calcium and integrin-binding protein 1 (Homo sapiens) (UniProt Q99828). As to the kind of experiment: Primary qHTS for Identification of Calcium Integrin Binding Protein 1 (CIB1) Competitor (AID 1508620).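 Note: GST tagged CIB1 binding a fluorescein labelled alphaIIb integrin peptide tracer; top concentration of the series differs between compounds.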 The conditions noted are these: CIB1-GST / FITC-alphaIIb peptide fluorescence polarization; series mostly up to 114 µM; activity change, negative = inhibition: at the top concentration. Summed up: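 Fluorescence polarization competition: CIB1-GST (1 uM final) preincubated with compound 15 min at room temperature, then FITC-labeled alphaIIb peptide (100 nM final) added for another 15 min. Polarization read at Ex 480/Em 540.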
As to `O=P(c1ccccc1)(c1ccccc1)c1cnc2ccccn12`, the “activity change, negative = inhibition” value was -1.31%. On to `Cc1ccc(-c2ccc(C(C)Nc3nc(-c4ccccc4C(C)C)ncc3C)cc2)cn1` (stereo not given), for which the “activity change, negative = inhibition” value is 2.57%. In the case of `CC(=O)NC(c1ccco1)c1cc(Cl)c2ccc(N3CCCCC3)nc2c1O` (stereo not given), the “activity change, negative = inhibition” value was -4.89%. `COc1ccccc1CNc1ccc(S(=O)(=O)Nc2nccs2)cc1`: the “activity change, negative = inhibition” value was 10.1%. Same read-out and setting: the result for `Oc1ccc(/C=C/c2ccccc2F)c2cccnc12` reads -4.89%. Turning to `O=C1CCCC2=C1C(c1ccc(F)cc1)N=C(Nc1nc3ccccc3o1)N2` (stereo not given), the “activity change, negative = inhibition” value was 0.0166%. For the molecule `Cc1cccc(-n2cnc3cc(C(=O)N4CCCCCC4)ccc32)c1`, the “activity change, negative = inhibition” value was 2.32%. Take `COc1cccc(CNc2ccc([S+](=O)([O-])Nc3cc4ccccc4s3)cc2)c1O`: the “activity change, negative = inhibition” value is 0.126%. `COc1ccc(C2Nc3ccccc3C(=O)N2Cc2ccccc2OC)cc1COc1c(C)cc(NC(C)=O)cc1C` (stereo not given): the “activity change, negative = inhibition” value was -2.21%. Turning to `CCOC(=O)/C=C/c1cc(F)c(S(=O)(=O)N2CCN(S(=O)(=O)c3ccc4c(c3)OCCO4)CC2)cc1F`, the “activity change, negative = inhibition” value was 4.97%. For the molecule `CC(C)c1ccccc1-c1nc(NCC2CCN(c3cccnc3)CC2)c2ccccc2n1`, the “activity change, negative = inhibition” value is 95.1%. Still for that read-out and setting: then `O=S(=O)(c1ccc2c(c1)OCCO2)N1CCN(S(=O)(=O)c2ccccc2Cl)CC1`, with -1.87%; and `Cc1noc(C)c1-c1ccc2ncnc(NCc3ccc(C(F)(F)F)o3)c2c1`, with -0.457%. With `COc1ccc(C2=Nn3c(nnc3-c3ccccc3F)SC2)cc1OC1CCOC1` (stereo not given), the “activity change, negative = inhibition” value is 0.264%. With `N#CC1CCN(c2nc(-c3ccc(Br)cc3)cs2)CC1`, the “activity change, negative = inhibition” value is 1.95%.

On to `Cc1cc(C)nc(NC(=S)N2CCN(c3ccc(NS(C)(=O)=O)nn3)CC2)c1`, for which the “activity change, negative = inhibition” value is -7.36%. Regarding `Fc1cc(Nc2nc(-c3ccncc3)nc3ccccc23)ccc1-n1cncn1`, the Potency result was “inactive”.

As to `Nc1ncc(-c2cccc(-c3nn4c(=O)cc(N5CCNCC5)nc4s3)c2)cn1`, the “activity change, negative = inhibition” value is 1.79%. Turning to `O=C(O)c1ccc(-n2cccc2/C=C2\SC(=O)N(Cc3ccc(Br)cc3)C2=O)cc1`, the “activity change, negative = inhibition” value was 3.61%. Turning to `NCCC(=O)Nc1cccc(-c2nn3c(=O)cc(N4CCNCC4)nc3s2)c1`, the “activity change, negative = inhibition” value is 5.57%. Regarding `Fc1ccc(-c2c(P(=S)(c3ccccc3)c3ccccc3)n3ccccc3[n+]2C/C=C/c2ccccc2)cc1`, the “activity change, negative = inhibition” value was -9.61%. For `Cc1cc(C)n2ncc(C(=O)Nc3ccc(S(C)(=O)=O)cc3)c2n1`, the “activity change, negative = inhibition” value is 0.128%. Consider `Cc1ccc(S(=O)(=O)N2CCN(c3nc(-c4ccco4)nc4ccccc34)CC2)cc1`, for which the “activity change, negative = inhibition” value was 1.71%. On to `N#Cc1c(-c2ccc(OCCOCCOCCN)cc2)no[n+]1[O-]`, for which the “activity change, negative = inhibition” value is -8.41%.

Consider `Cc1cc(NS(=O)(=O)c2ccc(NC(=O)CCc3ccc(Cl)c(Cl)c3)cc2)no1`, for which the “activity change, negative = inhibition” value is -18.1%. The same measure, in the same setting: the result for `CCOc1ccc(-c2csc(N3CCC(C(N)=O)CC3)n2)cc1` reads 3.14%; that for `Cc1ccc(NS(=O)(=O)c2ccc3c(c2)NC(=O)CO3)cc1C`, 5.69%. With `O=C(COC(=O)CNC(=O)c1ccccc1)Nc1ccccc1Cl`, the “activity change, negative = inhibition” value is -1.75%. On to `COC(=O)c1ccc(O)c2ncc(-c3ccc(C(=O)N4CCN(C)CC4)cc3)cc12`, for which the “activity change, negative = inhibition” value is -5.08%.

For `Cc1ccc(N[S+](=O)([O-])c2cc3c(cc2Cl)NC(=O)CO3)cc1Br`, the “activity change, negative = inhibition” value was -5.18%. Same read-out and setting: then `O=C(c1cccs1)c1nonc1C(=O)c1cccs1`, with -1.44%.

With `O=C(Nc1cncc(-c2cccnc2)c1)c1cccs1`, the “activity change, negative = inhibition” value was -3.13%. The same measure, in the same setting: then `Cc1sc(NC(=O)Cc2ccc3c(c2)OCO3)nc1-c1ccc2c(c1)CCN2C(=O)c1ccccc1Cl`, with 8.57%; and `O=C(O)c1ccc(CSc2nnc(-c3cccc([S+](=O)([O-])NC4CCCC4)c3)n2-c2ccccc2)cc1`, with -3.25%; and `Cc1ccc(NS(=O)(=O)c2ccc3ccccc3c2)cc1C`, with 6.68%. `Cc1cc2c(s1)c1cnn(Cc3ccc(F)cc3)c(=O)c1n2C`: the “activity change, negative = inhibition” value is 5.77%.

Consider `COc1ccc(NC(=O)c2cnn3c(-c4ccccc4)cc(C)nc23)cc1`, for which the “activity change, negative = inhibition” value is 1.5%. `CCOc1ccc(CNc2ccc(-c3nc4ccccc4[nH]3)cc2)cc1`: the “activity change, negative = inhibition” value was -2.36%. For `O=C(O)c1ccc2c(c1)C(=O)N([C@@H](C(=O)O)C(c1ccccc1)c1ccccc1)C2=O`, the “activity change, negative = inhibition” value was -3.5%. On to `Cc1nnc(-c2cnn(C)c2N)n1CCCn1cccc1`, for which the “activity change, negative = inhibition” value is 1.25%.
